Sampled rows, rich in hits. Any-hit rate of the full collection: about 7.4%.
ELG1 genotox = induces genotoxicity in HEK293T cells with luciferase-tagged ELG1 | HEK293T ELG1-luciferase reporter, luminescence, 16 h | Potency, µM (highest dose often 46 µM), for inactives: top-dose activity change, positive = activation, hits mostly activators | 1.3% of 330,000 active | AID 504466; also: % of control where 0% means no effect; nearly all actives have a fitted effect of over 60% in size
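Screening used a luciferase reporter fused to human ELG1 in HEK293T cells. Luminescence was read on a CCD plate imager after 16 hr exposure and 30 min ONE-Glo incubation.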
NPC1 promoter act = activators of NPC1 promoter | Huh7 NPC1 promoter luciferase reporter, 24 h | Potency, µM (top dose mostly 9.22 µM), inactives show at the top dose activation, most hits filed as activators | 2.4% of 320,000 active | AID 485313; also: % of control where 0% means no effect; nearly all actives have a fitted effect of over 60% in size
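NPC1 promoter–luciferase Huh7 cells; 24 h compound; luminescence.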
SMN2 splice up = increases expression of the SMN2 splice variant. HEK293 SMN2-luciferase splicing reporter, luminescence, 30-36 h. Potency, µM (top dose mostly 46.1 µM), for the others: at the highest dose activity change, positive = activation, actives largely listed as activators. 2.8% of 210,000 active; also: % of control where 0% means no effect; nearly all actives have a fitted effect of over 55% in size
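HEK293 cells carry an SMN2 minigene-luciferase reporter in which exon 7 inclusion puts luciferase in frame. Cells were seeded at 2000 cells/well, attached for 10-12 hours, then exposed to compounds for 30-36 hours at 37C before ONE-Glo luminescence.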
Rab9 prom act = activators of Rab9 promoter; Potency, µM (top dose mostly 9.22 µM), inactives show at the highest dose activation, negative = inhibition, hits mostly activators; Huh7 Rab9 promoter-luciferase reporter, luminescence, 24 h; 2.8% of 320,000 active; also: % of control where 0% means no effect; nearly all actives have a fitted effect of over 60% in size
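Huh7 cells stably carrying a Rab9 promoter-luciferase reporter, 1500 cells per well in OP-MEM I with 10% FBS, treated with compound 24 hours at 37C. Luciferase activity read by luminescence after 10 minutes with Amplite reagent.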
FLuc modulator = firefly luciferase modulation, counter-screen for miR-21 project; P08659; purified FLuc, Km substrates, luminescence inhibition; Potency, µM (top dose mostly 57.5 µM), for inactives: at the highest dose activity change, negative = inhibition, hits mostly inhibitors; 6.9% of 360,000 active;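 also: plate controls were vehicle for no effect and reference inhibitor for full effect; nearly all actives have a fitted effect of over 55% in size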
Target sequence (P08659 whole entry, looked up): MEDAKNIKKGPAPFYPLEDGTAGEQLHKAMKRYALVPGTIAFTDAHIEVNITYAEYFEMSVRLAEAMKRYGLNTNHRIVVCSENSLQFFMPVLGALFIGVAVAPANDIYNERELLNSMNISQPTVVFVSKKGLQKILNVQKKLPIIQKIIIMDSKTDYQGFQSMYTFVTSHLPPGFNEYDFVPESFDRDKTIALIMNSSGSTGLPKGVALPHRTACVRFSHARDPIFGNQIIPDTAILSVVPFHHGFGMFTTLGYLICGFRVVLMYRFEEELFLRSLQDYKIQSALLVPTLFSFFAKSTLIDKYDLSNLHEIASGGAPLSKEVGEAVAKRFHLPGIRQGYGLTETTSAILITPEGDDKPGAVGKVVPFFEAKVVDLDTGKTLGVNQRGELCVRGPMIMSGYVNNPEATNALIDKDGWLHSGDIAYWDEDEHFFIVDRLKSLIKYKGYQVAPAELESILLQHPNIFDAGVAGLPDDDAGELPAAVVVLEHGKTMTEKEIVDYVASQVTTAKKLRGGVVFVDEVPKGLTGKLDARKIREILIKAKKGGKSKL
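Purified P. pyralis luciferase (10nM final) with 10uM D-luciferin and 10uM ATP (Km levels) in 50mM Tris acetate pH 7.5, 10mM Mg acetate, 0.01% Tween-20, 0.05% BSA; qHTS 6-point titration, ~60 µM downward; luminescence read.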
KinaseGlo FLuc = blocks Kinase-Glo luciferase, a counter-screen artifact | Kinase-Glo luciferase, ATP luminescence, 8 min | Potency, µM (doses to about 38.3 µM), without a hit: at the top dose activity change, negative = inhibition, actives largely listed as inhibitors | 0.28% of 200,000 active | AID 1379; also: % is scaled to controls: 0 for no effect and ±100 for the full control effect; nearly all actives have a fitted effect of over 60% in size
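Luminescence was the read-out, taken after 8-minute incubation at ambient temperature. Luciferase turned over luciferin with 10 uM ATP in imidazole pH 7.2 buffer containing KCl, MgCl2, Tween 20 and BSA.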
* marks the source's active call; other numbers are inactive results; ? = inconclusive; / = no result shown; [ ] = remark or other dose. Calls follow the shape of the dose curve; as a rule, active = well fitted curve in the direction sought with a large enough effect; inconclusive = small, poorly fitted or top-dose-only effect, or another doubt; inactive = no such curve, though single readings can be large; an effect the other way counts as inactive or inconclusive. Potency is read from the fitted curve at half-maximal effect.

SMILES	ELG1 genotox	NPC1 promoter act	SMN2 splice up	Rab9 prom act	FLuc modulator	KinaseGlo FLuc
CCc1nc(Nc2ccccc2O)c2oc3ccccc3c2n1	0%	?	/	-4%	-1%	/
O=C(N/N=C/c1ccccc1F)NC1CCCCC1	?	?	?	2.8µM*	24µM*	2%
O=S(=O)(c1cccs1)N1CCCc2cccc(O)c21	5%	8%	9%	3.5µM*	19µM*	-5%
Cc1cc(C(=O)COc2cccnc2[N+](=O)[O-])c(C)n1Cc1ccco1	11%	9%	-19%	17%	?	0%
Clc1ccc(CSc2nnc(-c3ccncc3)o2)c(Cl)c1	0%	9%	-19%	-2%	-14%	0%
CN=c1nc(-c2ccccc2)n(-c2ccccc2)s1	?	-5%[46.1 µM]	?	-12%[46.1 µM]	15µM*	-12%
O=C(CSc1ncc2c(n1)-c1ccccc1N(Cc1ccc(Cl)cc1)S2(=O)=O)c1ccccc1	/	/	/	/	7%	/
O=C(Nc1cccc(-c2csc(Nc3cccc(C(F)(F)F)c3)n2)c1)c1ccccc1	-17%	-4%	/	-9%	?	/
Nc1cc(C(=O)c2ccccc2)ccc1N1CCOCC1	6%	?	?	25%	17µM*	0%
Cc1cc(C)n2nc(C(=O)NCc3ccccc3)cc2n1	7%	-1%	12%	-2%	5%	0%
COc1ccc(OC)c(CCNC(=O)c2cc3cccc4c3n2CC(C)S4)c1 (stereo not given)	/	/	/	/	2%	/
Cc1ccc(O)c(NC(=S)NC(=O)C(C)C)c1	14%	12%	/	11%	-20%	/
CC(=O)Nc1ccc(N)cc1	-1%	0%	-1%	-3%	2%	/
CCOC(=O)c1c(NC(=O)CSc2cn(CCNC(=O)c3ccccc3OC)c3ccccc23)sc2c1CCCC2	/	/	-3%	/	5%	/
COC(=O)N[C@@H](/C=C/c1ccccc1)C[N+](=O)[O-]	/	/	2%	/	/	2%
COc1cccc(C(=O)Nc2cccc(NC(=O)c3cccs3)c2)c1	-2%	1%	/	0%	21µM*	/
COC(=O)c1sccc1-c1ccc(C(N)=O)o1	1%	0%	6%	-13%	-3%	-2%
COc1cccc(CN(C)C(=O)c2ccc3c(=O)n4c(nc3c2)CCC4)c1	8%	3%	/	3%	2%	/
CC(=O)Nc1cccc(C(=O)/C=C/c2ccc(F)cc2)c1	?	2%	-12%	0%	19µM*	-1%
CCOC(=O)c1ccc(N=Nc2c(C)c(C#N)c(O)[nH]c2=O)cc1	?	16%	50%	4.5µM*	2.7µM*	-4%
COc1cc(/C=C2/SC(=S)N(CC(=O)O)C2=O)ccc1OC(=O)c1cccs1	0%	0%	/	3%	4.8µM*	/
O=C(Oc1ccc(-c2nccc(-c3ccccn3)n2)cc1)c1cccc(C(F)(F)F)c1	?	30%	?	9%	1%	-1%
CC1CCc2sc(C(=O)N3CCC(C(N)=O)CC3)cc2C1 (stereo not given)	?	0.4µM*	/	0.5µM*	17µM*	/
Cc1c(C(=O)NCCc2ccccc2)oc2ccccc12	2.1µM*	0.79µM*	/	0.71µM*	2.1µM*	/
CC(=O)N(C)c1ccc(NC(=S)Nc2ccccc2)cc1	15%	8%	1%	-2%	-3%	-4%
CCOC(=O)CNC(=O)CSc1nc(-c2cccc(C)c2)ns1	-4%	2%	5%	6%	24µM*	-3%
COc1cccc(Cn2c(=O)n(-c3ccccc3C)c(=O)c3c2c2cc(C)ccc2n3C)c1	/	/	/	/	-2%	/
Cc1cc(C(=O)NN=Cc2ccc(OC(=O)c3ccco3)cc2)c(C)o1	0%	/	/	/	/	/
CCOC(=O)/C(C#N)=C/c1ccc(-c2ccccc2)o1	/	/	0%	/	9.5µM*	/
CN(C(=O)CSc1cn(CC(=O)N2CCCCC2)c2ccccc12)c1ccccc1	/	/	/	/	3%	/

Screens deposited in PubChem BioAssay by National Center for Advancing Translational Sciences (NCATS).
